Source: PubChem (National Center for Advancing Translational Sciences (NCATS))
Pf growth 48h – Primary qHTS for delayed death inhibitors of the malarial parasite plastid, 48 hour incubation; Potency, µM (series often up to 28.7 µM), for inactives: at the top dose activity change, negative = inhibition, actives largely listed as inhibitors; 5.9% of 310,000 active; AID 504832, 2011; P. falciparum luciferase growth in erythrocytes, 48 h; also: potency is read from the fitted curve at half-maximal effect; % is scaled to controls: 0 for no effect and ±100 for the full control effect
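First compound was added to culture medium, then infected red cells at 0.1% parasitemia and 2% hematocrit (final). After incubation at 37 C under 5% CO2, luciferase detection reagent was dispensed and light output recorded.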
Pf growth 96h – Primary qHTS for delayed death inhibitors of the malarial parasite plastid, 96 hour incubation. P. falciparum luciferase reporter growth, 96 h. Potency, µM (top dose mostly 28.7 µM), for the others: at the top dose activity change, negative = inhibition, hits mostly inhibitors. 6.9% of 320,000 active; also: potency is read from the fitted curve at half-maximal effect; % is scaled to controls: 0 for no effect and ±100 for the full control effect
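P. falciparum expressing integrated firefly luciferase grown in erythrocytes (2% hematocrit, 0.05% parasitemia final) with compounds for 96 hours at 37 C, 5% CO2. Growth inhibition read as loss of luminescence after adding luciferase detection reagent.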
CHX counter – Cycloheximide Counterscreen for Small Molecule Inhibitors of Shiga Toxin; max response, %; cell reporter, cycloheximide protein synthesis inhibition counterscreen; 12% of 300,000 active; in the data active = max response mostly above about 13%, no sharp cut-off; inactive = mostly below about 14%; also: read at 38.3 µM for the half of the compounds with a filed dose; 0% is about no effect
AMA1-RON2 inh – qHTS for Inhibitors of AMA1-RON; Towards Development of Antimalarial Drug Lead: Primary Screen; Plasmodium falciparum AMA1 (3D7) - RON2 peptide interaction; AlphaScreen AMA1-biotinylated RON2 peptide binding; Potency, µM (titrated, usually from 58.2 µM), for the others: at the highest dose activity change, negative = inhibition, most hits filed as inhibitors; 0.2% of 360,000 active;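 also: potency is read from the fitted curve at half-maximal effect; 0% = vehicle wells and -100% = peptide control; nearly all actives have a fitted effect of over 45% in size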
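AMA1 (3D7) with his tag at 25 nM final met compounds first, then biotinylated RON2 peptide at 25 nM; detection used donor plus acceptor beads, 10 µg/mL apiece, read by AlphaScreen after 30 min at room temperature.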
Shiga inhibitor – A qHTS for Small Molecule Inhibitors of Shiga Toxin. inhibition, % at 38.7 µM. Vero cells, Shiga toxin protein synthesis inhibition reporter. 9.2% of 290,000 active; in the data active = inhibition mostly above about 28%, no sharp cut-off; inactive = mostly below about 43%; also: 0% is about no effect
SARS PLP yeast – qHTS of Yeast-based Assay for SARS-CoV PLP. S. cerevisiae expressing SARS-CoV PLpro, growth rescue. Potency, µM (top dose mostly 32.9 µM), for inactives: top-dose activity, positive = growth rescue, actives largely listed as activators. 0.19% of 330,000 active. AID 485353, 2010; calls by dose curve; also: potency is read from the fitted curve at half-maximal effect; 0% is about no effect; nearly all actives have a fitted effect of over 55% in size
Active calls of the source: *; i = inactive; ? = inconclusive; · = not tested or not shown; [ ] = dose if it differs, or a comment. In the library only some 19% were active in any assay of this set; here they are far more common. Unless noted, calls follow the shape of the dose curve; as a rule, active = well fitted curve in the direction sought with a large enough effect; inconclusive = small, poorly fitted or top-dose-only effect, or another doubt; inactive = no such curve, though single readings can be large; an effect the other way counts as inactive or inconclusive.

SMILES | Pf growth 48h | Pf growth 96h | CHX counter | AMA1-RON2 inh | Shiga inhibitor | SARS PLP yeast
C[C@H](O)[C@@H]1C(=O)N2CCc3c([nH]c4ccccc34)[C@@H]2C[C@@H]1N(C)S(=O)(=O)c1ccccc1 | · | · | · | -13% | · | ·
O=C(Nc1cccc(F)c1)N1CCCC(CNS(=O)(=O)Cc2ccccc2)C1 (stereo not drawn) | 9% | 5.2µM* | 5 | 10% | 21 | 1%
Cc1cccc(C(=O)Nc2ccc(C(=O)N/N=C/c3ccc4c(c3)OCO4)cc2)c1 | ? | 2% | -6 | 43% | -4 | -5%
Cc1ccc(NCc2nc3ccccc3n2C)cc1 | 155% | ? | 49* | 14% | 95* | -3%
Cc1ccc(S(=O)(=O)N2CCC3(CC2)OCCN3S(=O)(=O)c2c(C)cc(C)cc2C)cc1 | 10µM* | ? | · | -5% | · | 5%
N#C/C(C(=O)c1ccccc1)=C1/CCCCCN1 | 145% | 15% | 44* | -9% | 94* | 5%
CSc1ccc(C(=O)C2CCCN(Cc3cc4ccccc4[nH]3)C2)cc1 (stereo not drawn) | ? | -18% | -4 | 32µM* | -2 | -1%
O=C(C1=C[C@H](c2ccc3c(c2)OCO3)C[C@H](OCc2ccc(CO)cc2)O1)N1CCN(Cc2ccc3c(c2)OCO3)CC1 | 4.1µM* | 13µM* | -4 | ? | -16 | -1%
COc1cccc(C(=O)Nc2ccc(S(=O)(=O)N3CCN(C)CC3)cc2)c1 | -7% | -18% | -4 | 16% | 7 | 1%
CN(Cc1cccs1)C(=O)C1CCN(S(=O)(=O)c2ccccc2)CC1 | ? | ? | · | 5% | · | 0%
CCC(=O)Nc1c(C)nn(-c2ccc(C)c(C)c2)c1C | -3% | -16% | 22* | 0% | 65* | 28%
Cn1cnc2cc(NCc3ccccc3O)ccc21 | 71% | ? | 61* | 60% | 114* | -1%
CC(C)(C)c1ccc(/C=N/NC(=O)C2CCCC2)cc1 | -23% | ? | 51* | 4% | 133* | -9%
CCc1cccc(N(C)C(N)=Nc2cccc3ccccc23)c1 | 13µM* | 9.5µM* | -4 | -5% | -7 | -1%
CC(C)(C)c1ccc(C(=O)N2CCCN(C(=O)c3ccc(C(C)(C)C)cc3)CC2)cc1 | 31% | 158% | -2 | 17%[2.32 µM] | -3 | -13%
COc1ccc(/C=N/NC(=O)c2nnn(-c3nonc3N)c2CN(C)c2ccccc2)cc1 | 11% | 0% | -2 | 7% | -6 | -5%
N#Cc1ncc(-c2ccc3c(c2)OCCOCCOCCOCCO3)nc1C#N | ? | 12µM* | 0 | -1% | 15 | 24%
Cc1ccccc1C(=O)N1CCN=C1SCc1ccc([N+](=O)[O-])cc1 | ? | -10% | 8 | ? | 9 | -3%
Cc1cc(/C=N\NC(=O)CC(=O)NC2CCCCC2)c(C)n1-c1cccc(Cl)c1Cl | -6% | 8.3µM* | 7 | -3% | 22 | 7%
COC(=O)c1c(NC(=O)C2CCC2)sc(C(=O)N(C)C)c1C | 12% | ? | -1 | -3% | -7 | 7%
CC(=C/c1ccccc1)/C=N/n1c(C)n[nH]c1=S | 10% | 12µM* | 30* | 119% | 47 | 1%
Cc1cc(/C=C2/NC(=O)NC2=O)c(C)n1-c1ccncc1 | -1% | -2% | -2 | -5% | 16 | -1%
Cc1ccc(Oc2ccc(NC(=O)C3=CC=CN4CCS(=O)(=O)N=C34)cc2)cc1 | -18% | ? | · | -3% | · | -1%
COC(C(=O)C(O)C(C)O)C1Cc2cc3cc(OC4CC(OC5CC(O)C(O)C(C)O5)C(O)C(C)O4)c(C)c(O)c3c(O)c2C(=O)C1OC1CC(OC2CC(OC3CC(O)C(OC)C(C)O3)C(O)C(C)O2)C(O)C(C)O1 (stereo not drawn) | · | · | · | 0% | · | ·
CC(=O)N1CC[C@H]2CC(=O)CC[C@@]21C | · | · | 3 | · | i | ·
O=C(N/N=C/c1ccc(-c2cccc(C(F)(F)F)c2)o1)c1cccc(F)c1 | 12µM* | ? | 32* | 25% | 40* | -17%
Cc1ccc(-n2c(C)cc(C(=O)OCC(=O)N(C)C3CCS(=O)(=O)C3)c2C)cc1 (stereo not drawn) | 1.7µM* | 42% | 10 | -1% | 17 | 6%
